# The supplement of paper PMC7184167
# Where a name gives a salt, the structure may show the parent alone.
# System: replication-induced senescent mouse newborn dermal fibroblasts (NBF)
# Assay: relative cell viability of senescent cells (fraction); higher = less killing of senescent cells
# Conditions: 1 µM; 3 days
# Protocol: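 Replication-induced senescent newborn mouse skin fibroblasts (NBFs) in 24-well plates were treated with a Selleck FDA-approved drug library at 1 µM for 3 days.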
row,Compound,relative cell viability
1,Nc1ccc(S(=O)(=O)Nc2ccccn2)cc1 [Sulfapyridine],0.951
2,O=C(Nc1cccc2c(=O)cc(-c3nnn[nH]3)oc12)c1ccc(OCCCCc2ccccc2)cc1 [Pranlukast],1.01
3,CN(C/C=C/C#CC(C)(C)C)Cc1cccc2ccccc12 [Terbinafine],0.403
4,Nc1cccc2c1CN(C1CCC(=O)NC1=O)C2=O (stereo not given) [Lenalidomide (CC-5013)],1.04
5,CCCCCOC(=O)Nc1nc(=O)n([C@@H]2O[C@H](C)[C@@H](O)[C@H]2O)cc1F [Capecitabine],0.891
6,Nc1ccc(S(N)(=O)=O)cc1 [Sulfanilamide],0.91
7,C[C@H]1C[C@H]2[C@@H]3CCC4=CC(=O)C=C[C@]4(C)[C@H]3C(=O)C[C@]2(C)[C@@]1(O)C(=O)CO [Meprednisone],1.09
8,CCCCCCCCCCC[C@@H](C[C@@H]1OC(=O)[C@H]1CCCCCC)OC(=O)[C@H](CC(C)C)NC=O [Orlistat],0.998
9,C[C@]1(O)C[C@@H](c2nc(-c3ccc4ccc(-c5ccccc5)nc4c3)c3c(N)nccn32)C1 [Linsitinib (OSI-906)],0.445
10,CO/N=C(\C(=O)N[C@@H]1C(=O)N2C(C(=O)OCOC(=O)C(C)(C)C)=C(/C=C\c3scnc3C)CS[C@H]12)c1csc(N)n1 [Cefditoren Pivoxil],0.949
11,COC(=O)C1=C(C)NC(C)=C(C(=O)OC)C1c1ccccc1[N+](=O)[O-] [Nifedipine],1.01
12,NS(=O)(=O)c1cc2c(cc1Cl)NCNS2(=O)=O [Hydrochlorothiazide],1.07
13,Cn1cc(CNCC2CCN(c3ncc(C(=O)NO)cn3)CC2)c2ccccc21,0.757
14,CC(C)NCC(O)COc1ccc(CCOCC2CC2)cc1 (stereo not given) [Betaxolol HCl],1.1
15,C[N+]1(C)[C@@H]2C[C@@H](OC(=O)C(O)(c3cccs3)c3cccs3)C[C@H]1[C@@H]1O[C@@H]12 [Tiotropium Bromide hydrate],1.07
16,CN1CC(=O)N2[C@H](c3ccc4c(c3)OCO4)c3[nH]c4ccccc4c3C[C@@H]2C1=O [Tadalafil],0.318
17,CN(C)CCc1c[nH]c2ccc(Cn3cncn3)cc12 [Rizatriptan Benzoate],1.09
18,C[C@H](CCC(=O)O)[C@H]1CC[C@H]2[C@@H]3[C@@H](O)C[C@@H]4C[C@H](O)CC[C@]4(C)[C@H]3CC[C@]12C [Ursodiol],0.448
19,CO[C@H]1/C=C/O[C@@]2(C)Oc3c(C)c(O)c4c(O)c(c5c(nc6cc(C)ccn65)c4c3C2=O)NC(=O)/C(C)=C\C=C\[C@H](C)[C@H](O)[C@@H](C)[C@@H](O)[C@@H](C)[C@H](OC(C)=O)[C@@H]1C [Rifaximin],0.971
20,CN(C)CCOC(c1ccccc1)c1ccccc1 [Diphenhydramine HCl],1.14

row,Compound,relative cell viability
1,CC(C)NCC(O)COc1ccc(COCCOC(C)C)cc1 (stereo not given) [Bisoprolol fumarate],0.929
2,CCCc1cc(C(N)=S)ccn1 [Protionamide],1.02
3,COc1ccc(-c2nc3cc(C4=NNC(=O)CC4C)ccc3[nH]2)cc1 (stereo not given) [Pimobendan],0.639
4,C[C@]12C=CC(=O)C=C1CC[C@@H]1[C@@H]2C(=O)C[C@@]2(C)[C@H]1CC[C@]2(O)C(=O)CO [Prednisone],0.875
5,CC(C(=O)O)c1ccc(-c2ccccc2)c(F)c1 (stereo not given) [Flurbiprofen],1.04
6,Cc1cnc(C(=O)O)c[n+]1[O-] [Acipimox],0.938
7,CCC[S+]([O-])c1ccc2[nH]c(NC(=O)OC)nc2c1 (stereo not given) [Albendazole Oxide],0.993
8,O=C1CCC(N2C(=O)c3ccccc3C2=O)C(=O)N1 (stereo not given) [Thalidomide],0.296
9,NC(=O)NO [Hydroxyurea],0.967
10,CS(=O)(=O)OCCCCOS(C)(=O)=O [Busulfan],1.03
11,CCC(=O)OCC(=O)[C@@]1(OC(=O)CC)[C@@H](C)C[C@H]2[C@@H]3CCC4=CC(=O)C=C[C@]4(C)[C@@]3(F)[C@@H](O)C[C@@]21C [Betamethasone Dipropionate],0.902
12,C[C@@H](c1ncncc1F)[C@](O)(Cn1cncn1)c1ccc(F)cc1F [Voriconazole],0.928
13,COc1cc(Nc2ncc3c(n2)-c2ccc(Cl)cc2C(c2c(F)cccc2OC)=NC3)ccc1C(=O)O [Alisertib (MLN8237)],0.0819
14,CCCOc1ccc(C(=O)OCCN(CC)CC)cc1N [Proparacaine HCl],0.992
15,NCCCCCC(=O)O [(6-)ε-Aminocaproic acid],0.983
16,Cc1cn([C@H]2C=C[C@@H](CO)O2)c(=O)[nH]c1=O [Stavudine (d4T)],0.893
17,COC(=O)c1ccc2c(C(=Nc3ccc(N(C)C(=O)CN4CCN(C)CC4)cc3)c3ccccc3)c(O)[nH]c2c1 [Nintedanib (BIBF 1120)],1.01
18,Cc1ccccc1N1C(=O)c2cc(S(N)(=O)=O)c(Cl)cc2NC1C (stereo not given) [Metolazone],0.962
19,Nc1ccn([C@@H]2CS[C@H](CO)O2)c(=O)n1 [Lamivudine],0.759
20,NC(=O)c1ncn([C@@H]2O[C@H](CO)[C@@H](O)[C@H]2O)c1N [AICAR (Acadesine)],1.02
